PubChem BioAssay (EPA / NIEHS)
Values joined by “and” are separate entries in the source; they are usually repeats but may differ in a detail not shown here. Equal values may be shown once. Results filed as inconclusive are left out. Some structures have more than one record in an assay (separate samples or runs), and their calls can disagree. Active and inactive are the calls of the source. The calls were made as follows, unless noted: active = hit-call score of the fitted dose curve at least 0.9, where 1 is the maximum; inconclusive = response in the unintended direction; inactive = score below 0.9.

Key:
[1] = ATG_NF_kB_CIS: Attagene CIS-FACTORIAL HepG2 Assay for human Nuclear Factor Kappa B (NF-kB) (AID 2282991; active = hit-call score of the fitted dose curve at least 0.9, where 1 is the maximum; inactive = score below 0.9); settings: HepG2 Attagene cis-factorial NF-kB reporter mRNA; actives raise or lower the signal
Method in brief: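 After 24 h compound incubation, transfected HepG2 cells yield total RNA; reporter cDNA is PCR-amplified, end-labelled with 6-FAM, HpaI-digested and analysed on a genetic analyser. Endogenous factor activity, DMSO-referenced bidirectional fit.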

[2] = ATG_NRF2_ARE_CIS: Attagene CIS-FACTORIAL HepG2 Assay for human Nuclear Factor Erythroid 2 Related Factor 2 (NFR2) response to Antioxidant Response Elements (ARE) (AID 2282992; active = hit-call score of the fitted dose curve at least 0.9, where 1 is the maximum; inactive = score below 0.9;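 as to AC50: reporter mRNA level measured by RT-PCR and capillary electrophoresis fluorescence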); settings: HepG2 Attagene ARE/NRF2 reporter, transcription factor activity; actives raise or lower the signal
Method in brief: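 HepG2 cells transiently transfected with multiplexed cis-regulated reporter transcription units measure endogenous transcription factor activity. Reporter mRNA at 24 h is quantified by RT-PCR, fluorescent labelling and capillary electrophoresis, with bidirectional fitting relative to DMSO.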

[3] = biological target: Cellular tumor antigen p53 (Homo sapiens) (UniProt P04637); experiment: ATG_p53_CIS: Attagene CIS-FACTORIAL HepG2 Assay for human p53 Transcription Factor (AID 2282994; active = hit-call score of the fitted dose curve at least 0.9, where 1 is the maximum; inactive = score below 0.9); settings: HepG2 p53 cis-element reporter, Attagene mRNA; actives raise or lower the signal
Sequence of Cellular tumor antigen p53 (Homo sapiens) (P04637 whole entry, looked up): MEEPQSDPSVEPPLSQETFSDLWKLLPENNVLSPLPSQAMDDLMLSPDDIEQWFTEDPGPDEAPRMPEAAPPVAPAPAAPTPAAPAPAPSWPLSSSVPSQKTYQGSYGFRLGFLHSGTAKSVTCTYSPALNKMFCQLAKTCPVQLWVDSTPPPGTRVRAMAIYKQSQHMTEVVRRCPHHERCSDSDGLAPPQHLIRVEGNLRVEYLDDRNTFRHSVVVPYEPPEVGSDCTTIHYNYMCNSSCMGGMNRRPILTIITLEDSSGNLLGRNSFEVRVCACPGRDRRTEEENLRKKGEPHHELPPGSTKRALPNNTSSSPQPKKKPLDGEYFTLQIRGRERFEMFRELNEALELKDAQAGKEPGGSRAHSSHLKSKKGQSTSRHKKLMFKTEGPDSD
Method in brief: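 HepG2 cells transiently transfected with multiplexed cis-regulated reporter transcription units read endogenous TF activity. After 24 h compound exposure, reporter mRNA was quantified by RT-PCR, fluorescent labelling, HpaI digestion and capillary electrophoresis; bidirectional fits versus DMSO baseline.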

[4] = biological target: human Peroxisome Proliferator-activated Receptor alpha (PPARa), PPARA (gene 5465) (UniProt Q07869); experiment: ATG_PPARa_TRANS: Attagene TRANS-FACTORIAL HepG2 Assay for human Peroxisome Proliferator-activated Receptor alpha (PPARa) (AID 2283001);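 as to AC50: potency for gain of reporter signal over DMSO so agonist or activator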
Sequence of human Peroxisome Proliferator-activated Receptor alpha (PPARa), PPARA (gene 5465) (Q07869 whole entry, looked up, the tested form may be a part): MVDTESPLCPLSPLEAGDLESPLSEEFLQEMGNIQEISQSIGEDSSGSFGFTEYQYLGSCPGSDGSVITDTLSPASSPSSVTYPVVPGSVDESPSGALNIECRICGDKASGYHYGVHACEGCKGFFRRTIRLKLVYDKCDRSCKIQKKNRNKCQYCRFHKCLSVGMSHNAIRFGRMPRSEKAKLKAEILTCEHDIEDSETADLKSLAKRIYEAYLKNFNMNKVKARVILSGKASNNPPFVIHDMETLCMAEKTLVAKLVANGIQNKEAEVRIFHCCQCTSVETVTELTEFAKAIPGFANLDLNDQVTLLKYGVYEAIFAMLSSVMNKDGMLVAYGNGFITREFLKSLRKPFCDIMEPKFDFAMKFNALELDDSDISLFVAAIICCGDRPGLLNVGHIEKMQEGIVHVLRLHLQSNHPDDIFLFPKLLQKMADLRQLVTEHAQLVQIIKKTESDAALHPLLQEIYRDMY
Method in brief: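 Measures transcriptional activity of an exogenous chimeric PPARa-Gal4 protein in transiently transfected HepG2 cells after 24 h dosing. Reporter mRNA quantified via RT-PCR and capillary electrophoresis; DMSO served as negative control.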

[5] = biological target: human Peroxisome Proliferator-activated Receptor delta (PPARd), PPARD (gene 5467) (UniProt Q03181); experiment: ATG_PPARd_TRANS: Attagene TRANS-FACTORIAL HepG2 Assay for human Peroxisome Proliferator-activated Receptor delta (PPARd) (AID 2283002)
Sequence of human Peroxisome Proliferator-activated Receptor delta (PPARd), PPARD (gene 5467) (Q03181 whole entry, looked up, the tested form may be a part): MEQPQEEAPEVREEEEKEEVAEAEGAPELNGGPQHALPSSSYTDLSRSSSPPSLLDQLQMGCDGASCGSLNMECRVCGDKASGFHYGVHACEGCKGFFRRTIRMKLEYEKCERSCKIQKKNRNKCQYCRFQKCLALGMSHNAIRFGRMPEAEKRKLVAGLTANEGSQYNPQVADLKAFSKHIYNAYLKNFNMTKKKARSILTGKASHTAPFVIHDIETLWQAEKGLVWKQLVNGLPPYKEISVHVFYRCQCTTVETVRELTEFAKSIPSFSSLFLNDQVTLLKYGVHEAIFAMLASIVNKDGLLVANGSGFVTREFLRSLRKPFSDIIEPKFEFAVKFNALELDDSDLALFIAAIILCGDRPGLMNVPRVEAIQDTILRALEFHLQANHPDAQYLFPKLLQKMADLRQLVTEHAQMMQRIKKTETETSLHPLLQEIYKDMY
Method in brief: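 Read-out: reporter mRNA induction, quantified by fluorescent RT-PCR products resolved by capillary electrophoresis. Human HepG2 liver cells carried transiently transfected Gal4-UAS reporter constructs with chimeric NR-Gal4 fusions. Cells were dosed for 24 h; DMSO served as baseline.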

[6] = biological target: Retinoic acid receptor alpha (Homo sapiens) (UniProt P10276); experiment: ATG_RARa_TRANS: Attagene TRANS-FACTORIAL HepG2 Assay for human Retinoic Acid Receptor alpha (RARa) (AID 2283005)
Sequence of Retinoic acid receptor alpha (Homo sapiens) (P10276 whole entry, looked up, the tested form may be a part): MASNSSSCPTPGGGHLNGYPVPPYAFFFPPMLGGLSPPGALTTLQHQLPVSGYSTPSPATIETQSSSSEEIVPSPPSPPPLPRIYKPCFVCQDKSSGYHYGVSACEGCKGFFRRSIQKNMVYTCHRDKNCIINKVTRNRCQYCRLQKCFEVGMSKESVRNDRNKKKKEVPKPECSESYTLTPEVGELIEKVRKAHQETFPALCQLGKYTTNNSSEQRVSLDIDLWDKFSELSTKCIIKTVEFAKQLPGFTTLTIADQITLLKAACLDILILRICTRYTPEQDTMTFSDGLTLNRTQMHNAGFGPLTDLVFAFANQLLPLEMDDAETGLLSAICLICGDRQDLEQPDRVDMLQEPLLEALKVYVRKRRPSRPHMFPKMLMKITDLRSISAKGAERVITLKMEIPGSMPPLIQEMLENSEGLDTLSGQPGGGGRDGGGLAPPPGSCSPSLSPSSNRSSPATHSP
Method in brief: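 HepG2 transiently transfected with multiplex GAL4-UAS reporter units including a human RARa–GAL4 chimera; 24 h compound exposure. Reporter mRNA quantified by RT-PCR, 6-FAM labeling and capillary electrophoresis; gain of signal versus DMSO.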

[7] = biological target: Peroxisome proliferator-activated receptor gamma (Homo sapiens) (UniProt P37231); experiment: ATG_PPARg_TRANS: Attagene TRANS-FACTORIAL HepG2 Assay for human Peroxisome Proliferator-activated Receptor-gamma (PPARg) (AID 2283007)
Sequence of Peroxisome proliferator-activated receptor gamma (Homo sapiens) (P37231 whole entry, looked up, the tested form may be a part): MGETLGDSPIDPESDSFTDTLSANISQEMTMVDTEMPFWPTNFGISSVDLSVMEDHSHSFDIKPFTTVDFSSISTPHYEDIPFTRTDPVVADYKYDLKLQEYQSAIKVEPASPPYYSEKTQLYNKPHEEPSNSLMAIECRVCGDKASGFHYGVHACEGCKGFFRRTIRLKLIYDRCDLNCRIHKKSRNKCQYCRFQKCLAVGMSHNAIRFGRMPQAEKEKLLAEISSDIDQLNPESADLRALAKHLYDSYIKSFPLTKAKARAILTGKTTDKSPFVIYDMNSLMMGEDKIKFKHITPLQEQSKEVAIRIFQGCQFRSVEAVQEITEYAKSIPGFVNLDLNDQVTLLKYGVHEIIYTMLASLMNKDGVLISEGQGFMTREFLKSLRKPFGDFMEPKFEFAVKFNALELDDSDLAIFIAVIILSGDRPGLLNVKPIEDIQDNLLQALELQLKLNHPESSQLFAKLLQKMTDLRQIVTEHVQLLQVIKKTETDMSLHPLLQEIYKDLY
Method in brief: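 Liver-derived HepG2 cells expressing an exogenous NR-Gal4 chimera alongside GAL4-UAS reporter genes; 24 h exposure. Fluorescence of reporter RT-PCR products, separated by capillary electrophoresis, gives mRNA induction relative to DMSO.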

[8] = biological target: Nuclear receptor subfamily 1 group I member 2 (Homo sapiens) (UniProt O75469); experiment: ATG_PXR_TRANS: Attagene TRANS-FACTORIAL HepG2 Assay for human Pregnane X Receptor (PXR) (AID 2283008)
Sequence of Nuclear receptor subfamily 1 group I member 2 (Homo sapiens) (O75469 whole entry, looked up, the tested form may be a part): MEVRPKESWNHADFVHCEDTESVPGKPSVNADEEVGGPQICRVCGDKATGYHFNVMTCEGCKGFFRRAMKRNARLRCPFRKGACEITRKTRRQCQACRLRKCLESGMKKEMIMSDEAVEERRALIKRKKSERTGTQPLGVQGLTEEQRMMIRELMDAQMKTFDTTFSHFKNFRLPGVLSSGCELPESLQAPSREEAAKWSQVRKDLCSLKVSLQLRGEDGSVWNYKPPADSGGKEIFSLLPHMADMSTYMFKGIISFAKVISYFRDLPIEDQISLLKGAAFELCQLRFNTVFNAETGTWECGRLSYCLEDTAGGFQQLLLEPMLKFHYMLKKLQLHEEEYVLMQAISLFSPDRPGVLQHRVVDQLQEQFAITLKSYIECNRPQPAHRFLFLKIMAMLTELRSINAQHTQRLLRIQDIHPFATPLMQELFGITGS
Method in brief: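 HepG2 cells transiently transfected with multiple reporter units, here a PXR-GAL4 chimera driving a GAL4-UAS reporter; 24 h compound exposure. Reporter mRNA measured by RT-PCR, FAM labelling and capillary electrophoresis; gain of signal fitted against DMSO baseline.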

[9] = biological target: human Retinoic Acid Receptor gamma (RARg), RARG (gene 5916) (UniProt P13631); experiment: ATG_RARg_TRANS: Attagene TRANS-FACTORIAL HepG2 Assay for human Retinoic Acid Receptor gamma (RARg) (AID 2283009)
Sequence of human Retinoic Acid Receptor gamma (RARg), RARG (gene 5916) (P13631 whole entry, looked up, the tested form may be a part): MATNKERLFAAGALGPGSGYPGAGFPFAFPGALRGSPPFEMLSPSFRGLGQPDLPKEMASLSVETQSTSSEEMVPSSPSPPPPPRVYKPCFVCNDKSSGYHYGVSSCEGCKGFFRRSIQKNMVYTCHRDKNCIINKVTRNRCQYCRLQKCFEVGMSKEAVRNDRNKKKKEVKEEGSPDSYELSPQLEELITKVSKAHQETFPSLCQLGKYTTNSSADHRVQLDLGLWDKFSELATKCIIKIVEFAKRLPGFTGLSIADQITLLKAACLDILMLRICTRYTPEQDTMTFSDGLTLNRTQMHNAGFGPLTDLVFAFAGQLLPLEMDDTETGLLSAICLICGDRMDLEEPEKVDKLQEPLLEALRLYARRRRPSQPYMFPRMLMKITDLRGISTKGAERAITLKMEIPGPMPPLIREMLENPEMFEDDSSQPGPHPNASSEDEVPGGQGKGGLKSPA
Method in brief: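 HepG2, RARg-GAL4 TRANS system, 24 h exposure; reporter mRNA by RT-PCR + CE fluorescence; increase over DMSO.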

[10] = biological target: Retinoic acid receptor RXR-alpha (Homo sapiens) (UniProt P19793); experiment: ATG_RXRa_TRANS: Attagene TRANS-FACTORIAL HepG2 Assay for human Retinoid X Receptor alpha (RXRa) (AID 2283012)
Method in brief: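 Cells (HepG2) carried transiently transfected GAL4-responsive reporter units. Following a 24 h chemical incubation, reporter mRNA induction was read via RT-PCR fragment analysis; DMSO served as negative control and baseline.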

[11] = biological target: human Retinoic Acid Receptor beta (RARb), RARB (gene 5915) (UniProt P10826); experiment: ATG_RARb_TRANS: Attagene TRANS-FACTORIAL HepG2 Assay for human Retinoic Acid Receptor beta (AID 2283004)
Sequence of human Retinoic Acid Receptor beta (RARb), RARB (gene 5915) (P10826 whole entry, looked up): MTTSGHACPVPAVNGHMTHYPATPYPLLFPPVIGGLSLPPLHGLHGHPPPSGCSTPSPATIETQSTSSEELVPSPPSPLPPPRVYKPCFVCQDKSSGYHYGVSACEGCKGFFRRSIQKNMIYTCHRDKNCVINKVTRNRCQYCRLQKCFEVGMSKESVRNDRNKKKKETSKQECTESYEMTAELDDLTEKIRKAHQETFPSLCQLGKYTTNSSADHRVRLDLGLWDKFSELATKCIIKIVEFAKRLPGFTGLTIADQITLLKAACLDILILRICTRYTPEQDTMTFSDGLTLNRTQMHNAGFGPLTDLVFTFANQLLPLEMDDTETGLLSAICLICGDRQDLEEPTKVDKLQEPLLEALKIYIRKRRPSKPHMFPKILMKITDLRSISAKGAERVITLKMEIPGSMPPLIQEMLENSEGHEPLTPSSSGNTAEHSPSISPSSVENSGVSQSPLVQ
Method in brief: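 Transient transfection of HepG2 with multiple reporter units → chemical dosing, 24 h → total RNA isolation → RT with oligo(dT) → reporter-specific PCR, 6-FAM primer extension, HpaI digest → capillary electrophoresis. Positive direction vs DMSO control.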

[12] = biological target: human RAR-related Orphan Receptor beta (RORb), RORB (gene 6096) (UniProt Q92753); experiment: ATG_RORb_TRANS: Attagene TRANS-FACTORIAL HepG2 Assay for human RAR-related Orphan Receptor beta (RORb) (AID 2283010)
Sequence of human RAR-related Orphan Receptor beta (RORb), RORB (gene 6096) (Q92753 whole entry, looked up, the tested form may be a part): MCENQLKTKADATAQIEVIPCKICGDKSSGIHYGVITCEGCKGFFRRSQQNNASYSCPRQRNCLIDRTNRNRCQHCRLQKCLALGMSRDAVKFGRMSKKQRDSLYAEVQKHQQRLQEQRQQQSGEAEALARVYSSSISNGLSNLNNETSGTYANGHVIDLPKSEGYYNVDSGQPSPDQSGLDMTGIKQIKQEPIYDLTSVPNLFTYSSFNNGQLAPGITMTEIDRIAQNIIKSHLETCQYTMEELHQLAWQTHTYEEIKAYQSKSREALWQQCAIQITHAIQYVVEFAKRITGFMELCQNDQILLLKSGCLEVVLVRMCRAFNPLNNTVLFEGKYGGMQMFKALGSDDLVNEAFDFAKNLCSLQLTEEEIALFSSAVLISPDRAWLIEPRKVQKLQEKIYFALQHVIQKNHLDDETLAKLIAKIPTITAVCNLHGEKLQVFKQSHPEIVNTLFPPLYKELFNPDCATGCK
Method in brief: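 In this TRANS-format test, human HepG2 cells express chimeric NR-Gal4 fusion proteins driving GAL4-UAS reporters. After 24 h dosing, reporter transcripts are measured by fluorescent RT-PCR/capillary electrophoresis, with DMSO as negative control.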

[13] = biological target: human RAR-related Orphan Receptor gamma (RORg), RORC (gene 6097) (UniProt P51449); experiment: ATG_RORg_TRANS: Attagene TRANS-FACTORIAL HepG2 Assay for human RAR-related Orphan Receptor gamma (RORg) (AID 2283011)
Sequence of human RAR-related Orphan Receptor gamma (RORg), RORC (gene 6097) (P51449 whole entry, looked up, the tested form may be a part): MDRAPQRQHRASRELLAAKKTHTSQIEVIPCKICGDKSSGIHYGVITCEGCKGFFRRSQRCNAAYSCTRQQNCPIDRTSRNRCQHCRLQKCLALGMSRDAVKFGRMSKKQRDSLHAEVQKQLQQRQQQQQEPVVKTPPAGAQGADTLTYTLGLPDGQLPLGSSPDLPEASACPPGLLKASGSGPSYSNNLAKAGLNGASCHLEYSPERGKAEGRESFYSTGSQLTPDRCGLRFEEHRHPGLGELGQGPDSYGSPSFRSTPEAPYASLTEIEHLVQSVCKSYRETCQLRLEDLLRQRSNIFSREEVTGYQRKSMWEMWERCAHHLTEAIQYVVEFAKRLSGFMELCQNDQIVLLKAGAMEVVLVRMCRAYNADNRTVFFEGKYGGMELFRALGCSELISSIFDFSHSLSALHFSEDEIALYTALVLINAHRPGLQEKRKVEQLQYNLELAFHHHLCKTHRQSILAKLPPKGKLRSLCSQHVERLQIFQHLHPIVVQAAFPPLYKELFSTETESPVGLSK
Method in brief: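 First, HepG2 liver cells were transfected with GAL4-UAS-driven reporter constructs and the RORg-Gal4 fusion. Next, they were treated with chemical for 24 h. Finally, reporter mRNA was quantified by RT-PCR and capillary electrophoresis, with upward activity fitted against DMSO.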

[14] = BSK_3C_TissueFactor: BioMAP Diversity Plus: 3C Assay for Tissue Factor Biomarker Activity (AID 2282997; active = hit-call score of the fitted dose curve at least 0.9, where 1 is the maximum; inactive = score below 0.9); settings: BioMAP 3C HUVEC, tissue factor biomarker readout; actives raise or lower the signal
Method in brief: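 ELISA read-out of Tissue Factor levels on human umbilical vein endothelium collected 24 h after chemical dosing. Gain or loss of signal was fitted relative to DMSO.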

[15] = BSK_3C_VCAM1: BioMAP Diversity Plus: 3C Assay for Vascular cell adhesion molecule 1 (VCAM1) Biomarker Activity (AID 2282999; active = hit-call score of the fitted dose curve at least 0.9, where 1 is the maximum; inactive = score below 0.9); settings: BioMAP 3C HUVEC, VCAM1 ELISA, cytokine-stimulated; actives raise or lower the signal
Method in brief: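 Human umbilical vein endothelial cells (3C system), biomarker read by ELISA 24 h after dosing; bidirectional fit against DMSO baseline. Cytotoxicity tracked by SRB total-protein staining in parallel cultures at biomarker time.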

[16] = BSK_4H_Eotaxin3: BioMAP Diversity Plus: 4H Assay for Eotaxin 3 Biomarker Activity (AID 2283000; active = hit-call score of the fitted dose curve at least 0.9, where 1 is the maximum; inactive = score below 0.9); settings: primary human endothelial cells (HUVEC); actives raise or lower the signal
Method in brief: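 Chemicals were added to human umbilical vein endothelium cultures, and Eotaxin-3 was quantified by ELISA at 24 h. Values were derived by bidirectional fitting with DMSO serving as negative control and activity baseline.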

[17] = BSK_3C_Proliferation: Cell Proliferation Assessment in the BioMAP Diversity Plus: 3C Assay (AID 2283006; active = hit-call score of the fitted dose curve at least 0.9, where 1 is the maximum; inactive = score below 0.9;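 as to AC50: potency may reflect either rise or fall in cell number versus DMSO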); settings: primary human endothelial cells (HUVEC)
Method in brief: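 Proliferation of human vascular endothelial primary cells after 48 h dosing, quantified as SRB-stained protein at 560 nm relative to DMSO.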

[18] = ATG_Oct_MLP_CIS: Attagene CIS-FACTORIAL HepG2 Assay for human Octamer-Binding Transcription Factor (Oct) (AID 2282993; active = hit-call score of the fitted dose curve at least 0.9, where 1 is the maximum; inactive = score below 0.9); settings: HepG2 Attagene cis-factorial Oct reporter, mRNA; actives raise or lower the signal
Method in brief: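 Transfected HepG2 cells, 24 h treatment. Reporter mRNA quantified by RT-PCR–capillary electrophoresis; bidirectional fitting against DMSO.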

Measured: AC50

CCc1cccc(CC)c1N(COC)C(=O)CS(=O)(=O)O
active: [8] 7.05 µM
inactive: [1] | [2] | [3] | [4] | [5] | [6] | [7] | [9] | [10]

O=C(c1cc(O)c(O)c(O)c1)c1ccc(O)c(O)c1O
inactive: [1] | [2] | [4] | [5] | [11] | [9] | [12] | [13] | [10]
active: [3] 100 µM

CC(C)(c1ccc(Oc2ccc(N)cc2)cc1)c1ccc(Oc2ccc(N)cc2)cc1
inactive: [1] | [3] | [5] | [10]
active: [2] 3.71 µM | [7] 1.69 µM | [8] 2.28 µM

C=CC(F)(F)C(F)(F)C(F)(F)C(F)(F)F
inactive: [1] | [2] | [3] | [4] | [7] | [8] | [10]

Clc1ccc2c(Cl)ccnc2c1
inactive: [1] | [3] | [5] | [11] | [6] | [9] | [10]
active: [2] 3.21 µM | [7] 16.9 µM

O=C(CC(=O)C(F)(F)C(F)(F)C(F)(F)F)c1cccs1
active: [2] 12.9 µM and 20.2 µM | [14] 29.2 µM and 35.5 µM | [15] 45.3 µM and 48.7 µM | [16] 34.6 µM and 39.1 µM | [4] 13.3 µM and 14.1 µM | [17] 15.1 µM and 16.5 µM | [7] 5.3 µM and 10.5 µM
inactive: [1] | [3] | [5] | [6] | [9] | [12] | [10]

CCCCC(CC)C(=O)OCCOCCOCCOCCOC(=O)C(CC)CCCC (stereo unspecified)
active: [2] 100 µM | [17] 20 µM | [8] 35.3 µM
inactive: [1] | [18] | [14] | [15] | [16] | [4] | [7] | [10]

Brc1ccc(Oc2ccc(Br)cc2Br)cc1
inactive: [1] | [2] | [3] | [4] | [7] | [13]

CCCCCCCCCCCC
inactive: [1] | [2] | [18] | [14] | [15] | [16] | [4] | [6] | [7] | [8] | [9] | [13] | [10]
active: [16] 30.2 µM | [17] 36.1 µM and 31 µM

NNc1nc(-c2ccc([N+](=O)[O-])cc2)cs1
active: [2] 1.95 µM | [7] 5.61 µM
inactive: [1] | [3] | [4] | [5] | [8] | [9] | [10]

CCOC(=O)c1nc(C(Cl)(Cl)Cl)n(-c2ccc(Cl)cc2Cl)n1
inactive: [1] | [18] | [10]
active: [2] 26.8 µM | [7] 40.4 µM | [8] 7.68 µM

CCCCC=O
not listed: [3] | [5] | [6] | [7] | [9] | [11]
inactive: all other assays above

NNC(=O)CCCCC(=O)NN
inactive: [2] | [18] | [4] | [5] | [9] | [12] | [10]

CCCCCCCCCCCCCCCC(=O)OC
inactive: [2] | [18] | [3] | [4] | [5] | [11] | [6] | [7] | [8] | [9]

Cc1ccccc1OCC(=O)O
inactive: [2] | [18] | [5] | [11] | [13]

NC(=NCCCCCCN=C(N)/N=C(\N)Nc1ccc(Cl)cc1)/N=C(\N)Nc1ccc(Cl)cc1
inactive: [2] | [18] | [3] | [4] | [5] | [7] | [8] | [12] | [10]
active: [2] 2.26 µM | [18] 23.5 µM | [3] 8.29 µM and 8.25 µM | [14] 4.88 µM | [15] 7.92 µM | [16] 5.53 µM | [5] 24.5 µM | [17] 4.95 µM | [7] 8.54 µM

Oc1c(Cl)ccc(Cl)c1Cl
active: [7] 19.5 µM
inactive: [2] | [18] | [3] | [4] | [6] | [8] | [9] | [12] | [10]
